# Data taken from ChEMBL document CHEMBL5058541.
# Columns and labels:
# Conditions in all cases: Compound concentration 20.0 uM, Protein concentration 2.0 uM, Result type QC Liability
# [1] = target: Tyrosine-protein kinase ABL1 (Homo sapiens) (UniProt P00519)
# [2] = target: Cyclin-dependent kinase 2 (Homo sapiens) (UniProt P24941)
# [3] = target: Casein kinase I isoform delta (Homo sapiens) (UniProt P48730)
# [4] = target: Glycogen synthase kinase-3 beta (Homo sapiens) (UniProt P49841)
# [5] = target: Mitogen-activated protein kinase 1 (Homo sapiens) (UniProt P28482)
# Mitogen-activated protein kinase 1 (Homo sapiens), sequence (P28482 whole entry): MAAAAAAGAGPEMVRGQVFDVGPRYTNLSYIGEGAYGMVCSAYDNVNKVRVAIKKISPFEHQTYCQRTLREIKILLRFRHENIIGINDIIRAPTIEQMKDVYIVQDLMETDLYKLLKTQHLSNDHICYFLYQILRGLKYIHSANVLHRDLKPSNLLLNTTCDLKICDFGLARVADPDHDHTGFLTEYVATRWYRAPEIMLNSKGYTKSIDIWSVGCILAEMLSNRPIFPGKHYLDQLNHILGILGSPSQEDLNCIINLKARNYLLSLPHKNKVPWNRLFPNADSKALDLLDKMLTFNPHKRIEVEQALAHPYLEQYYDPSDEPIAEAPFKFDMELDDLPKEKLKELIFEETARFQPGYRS
# [6] = target: T1, Aurora kinase A (Homo sapiens) (UniProt O14965)
# T1 sequence (whole entry): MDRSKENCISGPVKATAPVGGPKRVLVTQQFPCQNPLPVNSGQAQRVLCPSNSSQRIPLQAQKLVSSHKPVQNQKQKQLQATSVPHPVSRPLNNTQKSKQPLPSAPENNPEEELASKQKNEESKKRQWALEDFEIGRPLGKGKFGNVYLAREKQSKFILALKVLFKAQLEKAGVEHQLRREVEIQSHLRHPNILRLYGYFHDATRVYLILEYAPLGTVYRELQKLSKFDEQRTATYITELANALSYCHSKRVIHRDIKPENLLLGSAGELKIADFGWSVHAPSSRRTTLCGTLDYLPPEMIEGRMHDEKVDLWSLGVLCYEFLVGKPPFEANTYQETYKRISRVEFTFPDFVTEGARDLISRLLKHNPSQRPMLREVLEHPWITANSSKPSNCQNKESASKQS
# Tyrosine-protein kinase ABL1 (Homo sapiens), sequence (P00519 whole entry): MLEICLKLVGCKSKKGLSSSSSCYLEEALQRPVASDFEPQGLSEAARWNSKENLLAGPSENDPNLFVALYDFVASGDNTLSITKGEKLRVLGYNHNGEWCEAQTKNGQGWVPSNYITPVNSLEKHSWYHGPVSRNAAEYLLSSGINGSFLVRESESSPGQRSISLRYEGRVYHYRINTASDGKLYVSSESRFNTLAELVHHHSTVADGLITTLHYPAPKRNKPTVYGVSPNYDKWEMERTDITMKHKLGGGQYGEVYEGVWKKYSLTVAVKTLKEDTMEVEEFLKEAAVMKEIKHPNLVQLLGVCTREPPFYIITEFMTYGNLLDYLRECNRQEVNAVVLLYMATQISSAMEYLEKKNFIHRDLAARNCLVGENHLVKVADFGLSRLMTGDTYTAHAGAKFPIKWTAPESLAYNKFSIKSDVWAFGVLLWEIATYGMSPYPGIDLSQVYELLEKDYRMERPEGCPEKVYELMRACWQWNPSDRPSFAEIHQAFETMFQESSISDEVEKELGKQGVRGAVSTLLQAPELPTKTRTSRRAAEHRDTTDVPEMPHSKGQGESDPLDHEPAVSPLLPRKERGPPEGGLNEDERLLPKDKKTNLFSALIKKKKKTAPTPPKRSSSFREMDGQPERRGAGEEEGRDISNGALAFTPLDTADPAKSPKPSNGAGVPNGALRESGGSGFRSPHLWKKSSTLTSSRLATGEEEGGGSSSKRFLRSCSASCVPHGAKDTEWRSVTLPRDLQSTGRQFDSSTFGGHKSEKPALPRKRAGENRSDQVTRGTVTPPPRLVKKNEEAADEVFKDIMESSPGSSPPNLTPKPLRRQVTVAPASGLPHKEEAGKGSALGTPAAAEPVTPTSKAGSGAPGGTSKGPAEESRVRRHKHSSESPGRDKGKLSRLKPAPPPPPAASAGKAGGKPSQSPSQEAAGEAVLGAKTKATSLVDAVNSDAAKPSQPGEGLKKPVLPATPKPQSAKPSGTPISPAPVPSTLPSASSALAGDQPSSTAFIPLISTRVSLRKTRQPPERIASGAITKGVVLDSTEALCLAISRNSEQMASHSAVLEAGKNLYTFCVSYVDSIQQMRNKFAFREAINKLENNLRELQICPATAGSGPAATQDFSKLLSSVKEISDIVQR
# Glycogen synthase kinase-3 beta (Homo sapiens), sequence (P49841 whole entry, looked up): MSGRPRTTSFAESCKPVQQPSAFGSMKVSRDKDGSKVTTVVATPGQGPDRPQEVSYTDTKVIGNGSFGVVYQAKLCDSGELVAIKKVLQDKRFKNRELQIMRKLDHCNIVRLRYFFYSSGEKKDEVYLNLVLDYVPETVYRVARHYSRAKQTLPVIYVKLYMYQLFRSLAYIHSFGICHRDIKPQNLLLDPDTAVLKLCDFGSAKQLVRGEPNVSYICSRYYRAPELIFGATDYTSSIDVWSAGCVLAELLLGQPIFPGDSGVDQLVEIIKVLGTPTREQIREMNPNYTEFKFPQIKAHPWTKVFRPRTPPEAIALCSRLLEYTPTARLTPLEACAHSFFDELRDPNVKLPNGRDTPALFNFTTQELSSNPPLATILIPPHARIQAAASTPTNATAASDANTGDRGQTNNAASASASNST
# Casein kinase I isoform delta (Homo sapiens), sequence (P48730 whole entry, looked up, canonical isoform): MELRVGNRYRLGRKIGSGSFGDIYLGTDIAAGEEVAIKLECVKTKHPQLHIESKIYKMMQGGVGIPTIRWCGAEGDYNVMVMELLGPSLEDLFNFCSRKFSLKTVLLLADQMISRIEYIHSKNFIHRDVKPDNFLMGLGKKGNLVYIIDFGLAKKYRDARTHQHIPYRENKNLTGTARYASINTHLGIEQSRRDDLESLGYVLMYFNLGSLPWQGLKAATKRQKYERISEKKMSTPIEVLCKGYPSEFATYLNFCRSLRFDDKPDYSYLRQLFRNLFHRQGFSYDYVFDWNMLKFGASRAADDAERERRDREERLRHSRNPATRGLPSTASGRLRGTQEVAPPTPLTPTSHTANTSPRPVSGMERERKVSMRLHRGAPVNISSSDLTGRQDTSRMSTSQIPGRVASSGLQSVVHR
compound,measurement,setting,value
CS(=O)(=O)N1CCCC(NC(=O)[C@H](CCC2CCCCC2)NC(=O)c2ccc(CNC(=O)c3cnc4ccccn34)cc2)C1 (some centres undefined),ΔTm,[1],2.13 c
same,ΔTm,[2],-0.19 c
same,ΔTm,[3],0.571 c
same,ΔTm,[4],-0.0668 c
same,ΔTm,[5],-0.218 c
same,ΔTm,[6],0.119 c
CN(C)C(=O)c1ccc(-c2cc(C(=O)N[C@@H]3CCc4ccccc43)no2)cc1O,ΔTm,[1],0.236 c
same,ΔTm,[2],-0.0936 c
same,ΔTm,[3],0.0788 c
same,ΔTm,[4],-0.463 c
same,ΔTm,[5],-0.0605 c
same,ΔTm,[6],0.213 c
CN(c1ncccc1CNc1ccnc(-c2nc3c(F)c(Cl)ccc3[nH]2)n1)S(C)(=O)=O,ΔTm,[1],1.73 c
same,ΔTm,[2],0.96 c
same,ΔTm,[3],0.76 c
same,ΔTm,[4],0.69 c
same,ΔTm,[5],0.36 c
same,ΔTm,[6],1.93 c
O=C(NCCCN1CCOC1=O)c1cnc(NCc2cc(Br)ccc2Br)nc1NC1CCCC1,ΔTm,[1],0 c
same,ΔTm,[2],-0.772 c
same,ΔTm,[3],0 c
same,ΔTm,[4],0 c
same,ΔTm,[5],-0.601 c
same,ΔTm,[6],0.0724 c
